PubChem BioAssay (NCATS)
Results filed as inconclusive are left out. Active and inactive are the calls of the source. Calls follow the shape of the dose curve; as a rule, active = well fitted inhibition curve with a large enough effect; inconclusive = small, poorly fitted or top-dose-only effect; inactive = flat fitted curve, though single readings scatter.

Experiments:
[1] = qHTS profiling for inhibitors of Plasmodium falciparum proliferation (AID 504749);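 also: 0% = DMSO vehicle and full inhibition = artemisinin control; nearly all actives have a fitted effect of over 60% in size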; settings: P. falciparum in erythrocytes, SYBR Green DNA, 72 h
Outline: (§1)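 Infected RBCs, 0.3% parasitemia/2.5% Hct final; cpd 72 h, 37 C, 5% CO2; lysis buffer with saponin/triton/SYBR Green I, o/n RT dark; FI 485/535; norm. to artemisinin (0.29 uM) and DMSO.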

[2] = system: 3D7; assay: as above; settings: P. falciparum in erythrocytes, SYBR Green DNA, 72 h; series mostly up to 28.7 µM
Outline: as §1

[3] = system: 7G8; assay: as above; settings: P. falciparum in erythrocytes, SYBR Green DNA, 72 h; series mostly up to 28.7 µM
Outline: as §1

[4] = system: AA1029; assay: as above; settings: P. falciparum in erythrocytes, SYBR Green DNA, 72 h; series mostly up to 28.7 µM
Outline: as §1

[5] = system: AS120; assay: as above; settings: P. falciparum in erythrocytes, SYBR Green DNA, 72 h; series mostly up to 28.7 µM
Outline: as §1

[6] = system: ATS189; assay: as above; settings: P. falciparum in erythrocytes, SYBR Green DNA, 72 h; series mostly up to 28.7 µM
Outline: as §1

[7] = at 28.7 µM (top of the series), parasite line A
[8] = at 28.7 µM (top of the series), parasite line B

NC(N)=O
inactive: activity, negative = inhibition [1, 7] 0.0876% | activity, negative = inhibition [1, 8] -2.3% | Potency [2] | Potency [3] | Potency [4] | Potency [5] | Potency [6]

F[Si-2](F)(F)(F)(F)F
inactive: activity, negative = inhibition [1, 7] 3.4% | activity, negative = inhibition [1, 8] 19.2% | Potency [2] | Potency [3] | Potency [4] | Potency [5] | Potency [6]

CC1(O)CCC(C(C)(C)O)CC1 (stereo unspecified)
inactive: activity, negative = inhibition [1, 7] -2.29% | activity, negative = inhibition [1, 8] 4.1% | Potency [2] | Potency [3] | Potency [4] | Potency [5] | Potency [6]

c1ccc2ccccc2c1
inactive: activity, negative = inhibition [1, 7] 8.79% | activity, negative = inhibition [1, 8] 4.51% | Potency [2] | Potency [3] | Potency [4] | Potency [5] | Potency [6]

OCC(O)CO
inactive: activity, negative = inhibition [1, 7] 7.74% | activity, negative = inhibition [1, 8] 7.55% | Potency [2] | Potency [3] | Potency [4] | Potency [5] | Potency [6]

CCCCCCCCCCCCCCCCCC(=O)OC[C@@H](O)[C@H]1OC[C@H](O)[C@H]1O
inactive: activity, negative = inhibition [1, 7] -5.9% | activity, negative = inhibition [1, 8] -8.53% | Potency [2] | Potency [3] | Potency [4] | Potency [5] | Potency [6]

N=C(N)n1cccn1
inactive: activity, negative = inhibition [1, 7] -11.6% | activity, negative = inhibition [1, 8] 1.65% | Potency [2] | Potency [3] | Potency [4] | Potency [5] | Potency [6]

O=S(=O)(O)CCCS(=O)(=O)O
inactive: activity, negative = inhibition [1, 7] -6.14% | activity, negative = inhibition [1, 8] 2.06% | Potency [2] | Potency [3] | Potency [4] | Potency [5] | Potency [6]

O=C(O)[C@H]1CN(C/C=C/P(=O)(O)O)CCN1
inactive: activity, negative = inhibition [1, 7] 5.03% | activity, negative = inhibition [1, 8] 6.62% | Potency [2] | Potency [3] | Potency [4] | Potency [5] | Potency [6]

C[C@H](O)CN(C)C
inactive: activity, negative = inhibition [1, 7] 9.28% | activity, negative = inhibition [1, 8] 3.53% | Potency [2] | Potency [3] | Potency [4] | Potency [5] | Potency [6]

NCC[C@H](O)C(=O)N[C@@H]1C[C@H](N)[C@@H](O[C@H]2O[C@H](CN)CC[C@H]2N)[C@H](O)[C@H]1O[C@H]1O[C@H](CO)[C@@H](O)[C@H](N)[C@H]1O
inactive: activity, negative = inhibition [1, 7] -7.43% | activity, negative = inhibition [1, 8] 9.77% | Potency [2] | Potency [3] | Potency [4] | Potency [5] | Potency [6]

CCC(C)[C@@H](N)C(=O)O (stereo partly specified)
inactive: activity, negative = inhibition [1, 7] 11.4% | activity, negative = inhibition [1, 8] 24.4% | Potency [2] | Potency [3] | Potency [4] | Potency [5] | Potency [6]

CS(=O)(=O)OCC(O)C(O)COS(C)(=O)=O (stereo unspecified)
inactive: activity, negative = inhibition [1, 7] -4.77% | activity, negative = inhibition [1, 8] -5.43% | Potency [2] | Potency [3] | Potency [4] | Potency [5] | Potency [6]

CCCCO
inactive: activity, negative = inhibition [1, 7] 5.51% | activity, negative = inhibition [1, 8] 16.3% | Potency [2] | Potency [3] | Potency [4] | Potency [5] | Potency [6]

COc1ccc(/C=C/C(=O)O)cc1
inactive: activity, negative = inhibition [1, 7] 8.39% | activity, negative = inhibition [1, 8] -2.19% | Potency [2] | Potency [3] | Potency [4] | Potency [5] | Potency [6]

CN(C)C=Nc1c(I)cc(I)c(CCC(=O)O)c1I
inactive: activity, negative = inhibition [1, 7] 0.723% | activity, negative = inhibition [1, 8] 1.95% | Potency [2] | Potency [3] | Potency [4] | Potency [5] | Potency [6]

O=[n+]1ccn([O-])c2ccccc21
inactive: activity, negative = inhibition [1, 7] 14.9% | activity, negative = inhibition [1, 8] 3.55% | Potency [2] | Potency [3] | Potency [4] | Potency [5] | Potency [6]

Cc1ncc(C[n+]2csc(CCOP(=O)(O)OP(=O)(O)O)c2C)c(N)n1
inactive: activity, negative = inhibition [1, 7] -0.174% | activity, negative = inhibition [1, 8] 5.83% | Potency [2] | Potency [3] | Potency [4] | Potency [5] | Potency [6]

COc1cc(S(C)=O)ccc1-c1nc2ncccc2[nH]1 (stereo unspecified)
inactive: activity, negative = inhibition [1, 7] 6.38% | activity, negative = inhibition [1, 8] -9.68% | Potency [2] | Potency [3] | Potency [4] | Potency [5] | Potency [6]

CC(C)(CO)[C@@H](O)C(=O)NCCC(=O)NCCSSCCNC(=O)CCNC(=O)[C@H](O)C(C)(C)CO
inactive: activity, negative = inhibition [1, 7] -1% | activity, negative = inhibition [1, 8] -2.45% | Potency [2] | Potency [3] | Potency [4] | Potency [5] | Potency [6]

CC(=O)N[C@@H]1C(O[C@H]2O[C@H](C(=O)O)C(O)[C@H](O)[C@H]2O)[C@H](O)[C@@H](CO)O[C@H]1O[C@@H]1C(C(=O)O)O[C@@H](O[C@H]2[C@H](O)[C@@H](CO)OC(O)[C@@H]2NC(C)=O)[C@H](O)[C@H]1O (stereo partly specified)
inactive: activity, negative = inhibition [1, 7] 0.279% | activity, negative = inhibition [1, 8] 2.2% | Potency [2] | Potency [3] | Potency [4] | Potency [5] | Potency [6]

CC(=O)Nc1ccc(OC(=O)c2ccccc2O)cc1
inactive: activity, negative = inhibition [1, 7] -9.69% | activity, negative = inhibition [1, 8] 13.7% | Potency [2] | Potency [3] | Potency [4] | Potency [5] | Potency [6]

C=CCOc1ccc(CC(=O)O)cc1Cl
inactive: activity, negative = inhibition [1, 7] 8.56% | activity, negative = inhibition [1, 8] 1.68% | Potency [2] | Potency [3] | Potency [4] | Potency [5] | Potency [6]

O=C(O)COc1ccccc1/C=N/NC(=O)c1ccncc1
inactive: activity, negative = inhibition [1, 7] 7.51% | activity, negative = inhibition [1, 8] 0.92% | Potency [2] | Potency [3] | Potency [4] | Potency [5] | Potency [6]

CC(=O)Nc1ccc(OC(C)=O)cc1
inactive: activity, negative = inhibition [1, 7] 10.5% | activity, negative = inhibition [1, 8] 11.7% | Potency [2] | Potency [3] | Potency [4] | Potency [5] | Potency [6]

CN1C(=O)C[C@@H](C(=O)N[C@@H](Cc2cnc[nH]2)C(=O)N2CCC[C@H]2C(N)=O)NC1=O
inactive: activity, negative = inhibition [1, 7] 13.6% | activity, negative = inhibition [1, 8] -7.4% | Potency [2] | Potency [3] | Potency [4] | Potency [5] | Potency [6]

CCOC(=O)c1cc(-c2ccccc2)nc2ccc(C)cc12
inactive: activity, negative = inhibition [1, 7] 17.4% | activity, negative = inhibition [1, 8] 7.25% | Potency [2] | Potency [3] | Potency [4] | Potency [5] | Potency [6]

O=C1CCC(=O)N1CO
inactive: activity, negative = inhibition [1, 7] -2.35% | activity, negative = inhibition [1, 8] 7.84% | Potency [2] | Potency [3] | Potency [4] | Potency [5] | Potency [6]

COc1ccc(-c2noc(CC(=O)O)c2-c2ccc(OC)cc2)cc1
inactive: activity, negative = inhibition [1, 7] 5.47% | activity, negative = inhibition [1, 8] 9.58% | Potency [2] | Potency [3] | Potency [4] | Potency [5] | Potency [6]

O[C@@H]([C@H](O)[C@H](O)CBr)[C@H](O)CBr
inactive: activity, negative = inhibition [1, 7] -11.7% | activity, negative = inhibition [1, 8] 1.51% | Potency [2] | Potency [3] | Potency [4] | Potency [5] | Potency [6]

O=C1N=C2SCCN2C(=O)C1Cc1ccc(Cl)cc1 (stereo unspecified)
inactive: activity, negative = inhibition [1, 7] 18.3% | activity, negative = inhibition [1, 8] 17.2% | Potency [2] | Potency [3] | Potency [4] | Potency [5] | Potency [6]

CC(=O)Oc1cc(C(F)(F)F)ccc1C(=O)O
inactive: activity, negative = inhibition ([1]; at 12.8 µM (top of the series), parasite line A) 7.13% | activity, negative = inhibition ([1]; at 12.8 µM (top of the series), parasite line B) 12.5% | Potency [2] | Potency [3] | Potency [4] | Potency [5] | Potency [6]

NC(=S)NS(=O)(=O)c1ccc(N)cc1
inactive: activity, negative = inhibition [1, 7] -3.33% | activity, negative = inhibition [1, 8] -5.51% | Potency [2] | Potency [3] | Potency [4] | Potency [5] | Potency [6]
